The supplement of paper PMC7765376
Where a name gives a salt, the structure may show the parent alone. Over roughly 1,500 compounds, “Excess HSA synergy score (sum over dose matrix of excess over highest single agent)” has its median near 43; the lowest 2% begin near -900. Only a selection was taken, and the lowest values are over-represented in it overall.

Tested on: PEO-1
Assay: Excess HSA synergy score (sum over dose matrix of excess over highest single agent) (score (summed % response)); higher = less synergy / more antagonism (negative = synergy)
Conditions: 72 h, read-out: viability/apoptosis luminescence (CellTiter-Glo or Caspase3-Glo / not stated per table)
[1] = matrix design: 6x6, 5-fold dilutions (primary screen)
[2] = matrix design: 10x10, 9-step dilutions (confirmatory)

Structure (SMILES) | Excess HSA synergy score [1] | Excess HSA synergy score [2]
C[Se]CC[C@H](N)C(=O)O [L-selenomethionine] + CC[C@H](NC(=O)[C@H](C)NC)C(=O)N1C[C@@H](O)C[C@H]1Cc1c(-c2[nH]c3cc(F)ccc3c2C[C@@H]2C[C@H](O)CN2C(=O)[C@H](CC)NC(=O)[C@H](C)NC)[nH]c2cc(F)ccc12 [Birinapant] | 115 | –
C=CCNc1c(O)cc2c(O)c1C[C@@H](C)C[C@H](OC)[C@H](O)[C@@H](C)/C=C(\C)[C@H](OC(N)=O)[C@@H](OC)/C=C\C=C(/C)C(=O)N2 [Retaspimycin] + CC[C@H](NC(=O)[C@H](C)NC)C(=O)N1C[C@@H](O)C[C@H]1Cc1c(-c2[nH]c3cc(F)ccc3c2C[C@@H]2C[C@H](O)CN2C(=O)[C@H](CC)NC(=O)[C@H](C)NC)[nH]c2cc(F)ccc12 [Birinapant] | -10.7 | –
Cn1cc(/C=C/C(=O)c2cccc(F)c2)cc1/C=C/C(=O)NO + CC[C@H](NC(=O)[C@H](C)NC)C(=O)N1C[C@@H](O)C[C@H]1Cc1c(-c2[nH]c3cc(F)ccc3c2C[C@@H]2C[C@H](O)CN2C(=O)[C@H](CC)NC(=O)[C@H](C)NC)[nH]c2cc(F)ccc12 [Birinapant] | 132 | –
COC1=C2C[C@@H](C)C[C@H](OC)[C@H](O)[C@@H](C)/C=C(\C)[C@H](OC(N)=O)[C@@H](OC)/C=C\C=C(/C)C(=O)NC(=CC1=O)C2=O [Geldanamycin] + CC[C@H](NC(=O)[C@H](C)NC)C(=O)N1C[C@@H](O)C[C@H]1Cc1c(-c2[nH]c3cc(F)ccc3c2C[C@@H]2C[C@H](O)CN2C(=O)[C@H](CC)NC(=O)[C@H](C)NC)[nH]c2cc(F)ccc12 [Birinapant] | 115 | -710
CC(=O)O/N=C1/C(=C2/C(=O)Nc3cc(Br)ccc32)Nc2ccccc21 [6-Bromoindirubin-3'-acetoxime] + CC[C@H](NC(=O)[C@H](C)NC)C(=O)N1C[C@@H](O)C[C@H]1Cc1c(-c2[nH]c3cc(F)ccc3c2C[C@@H]2C[C@H](O)CN2C(=O)[C@H](CC)NC(=O)[C@H](C)NC)[nH]c2cc(F)ccc12 [Birinapant] | 131 | –
CC[C@@]1(O)C[C@H](O[C@H]2C[C@H](N(C)C)[C@H](O[C@H]3C[C@H](O)[C@H](O[C@H]4CCC(=O)[C@H](C)O4)[C@H](C)O3)[C@H](C)O2)c2c(cc3c(c2O)C(=O)c2c(O)cccc2C3=O)[C@H]1C(=O)OC [Aclarubicin] + CC[C@H](NC(=O)[C@H](C)NC)C(=O)N1C[C@@H](O)C[C@H]1Cc1c(-c2[nH]c3cc(F)ccc3c2C[C@@H]2C[C@H](O)CN2C(=O)[C@H](CC)NC(=O)[C@H](C)NC)[nH]c2cc(F)ccc12 [Birinapant] | -147 | -1130
Cc1cccc(Nc2nc(-c3ccncc3)cs2)c1 + CC[C@H](NC(=O)[C@H](C)NC)C(=O)N1C[C@@H](O)C[C@H]1Cc1c(-c2[nH]c3cc(F)ccc3c2C[C@@H]2C[C@H](O)CN2C(=O)[C@H](CC)NC(=O)[C@H](C)NC)[nH]c2cc(F)ccc12 [Birinapant] | 69.4 | –
NC(=O)Nc1cc(-c2cccc(F)c2)sc1C(=O)N[C@H]1CCCNC1 + CC[C@H](NC(=O)[C@H](C)NC)C(=O)N1C[C@@H](O)C[C@H]1Cc1c(-c2[nH]c3cc(F)ccc3c2C[C@@H]2C[C@H](O)CN2C(=O)[C@H](CC)NC(=O)[C@H](C)NC)[nH]c2cc(F)ccc12 [Birinapant] | 119 | –
COc1cc(F)c(C(C)C)cc1-c1ccc(C(F)(F)F)cc1CN1C(=O)O[C@H](c2cc(C(F)(F)F)cc(C(F)(F)F)c2)[C@@H]1C [Anacetrapib] + CC[C@H](NC(=O)[C@H](C)NC)C(=O)N1C[C@@H](O)C[C@H]1Cc1c(-c2[nH]c3cc(F)ccc3c2C[C@@H]2C[C@H](O)CN2C(=O)[C@H](CC)NC(=O)[C@H](C)NC)[nH]c2cc(F)ccc12 [Birinapant] | -71.8 | –
Nc1nccc(-c2ccc3noc(-c4ccc(Cl)cc4)c3c2)n1 [Pim 1 Inhibitor 2] + CC[C@H](NC(=O)[C@H](C)NC)C(=O)N1C[C@@H](O)C[C@H]1Cc1c(-c2[nH]c3cc(F)ccc3c2C[C@@H]2C[C@H](O)CN2C(=O)[C@H](CC)NC(=O)[C@H](C)NC)[nH]c2cc(F)ccc12 [Birinapant] | 12.2 | –
COc1cccc2c1C(=O)c1c(O)c3c(c(O)c1C2=O)C[C@@](O)(C(=O)CO)C[C@@H]3O[C@H]1C[C@H](N)[C@@H](O)[C@H](C)O1 [Epirubicin hydrochloride] + CC[C@H](NC(=O)[C@H](C)NC)C(=O)N1C[C@@H](O)C[C@H]1Cc1c(-c2[nH]c3cc(F)ccc3c2C[C@@H]2C[C@H](O)CN2C(=O)[C@H](CC)NC(=O)[C@H](C)NC)[nH]c2cc(F)ccc12 [Birinapant] | -93.1 | –
CCc1cc2c(cc1N1CCC(N3CCOCC3)CC1)C(C)(C)c1[nH]c3cc(C#N)ccc3c1C2=O + CC[C@H](NC(=O)[C@H](C)NC)C(=O)N1C[C@@H](O)C[C@H]1Cc1c(-c2[nH]c3cc(F)ccc3c2C[C@@H]2C[C@H](O)CN2C(=O)[C@H](CC)NC(=O)[C@H](C)NC)[nH]c2cc(F)ccc12 [Birinapant] | 183 | –
O=C(C1CC1)N1CC[C@@H](Cn2c(-c3ccc(-c4ccc5occc5c4)cc3)nc3cnccc32)C1 + CC[C@H](NC(=O)[C@H](C)NC)C(=O)N1C[C@@H](O)C[C@H]1Cc1c(-c2[nH]c3cc(F)ccc3c2C[C@@H]2C[C@H](O)CN2C(=O)[C@H](CC)NC(=O)[C@H](C)NC)[nH]c2cc(F)ccc12 [Birinapant] | 117 | –
CC1(C)O[C@H]2CC(=O)OC[C@]23[C@H]2CC[C@@]4(C)[C@H](c5ccoc5)OC(=O)[C@H]5O[C@]54[C@]2(C)C(=O)C[C@@H]13 [Limonin] + CC[C@H](NC(=O)[C@H](C)NC)C(=O)N1C[C@@H](O)C[C@H]1Cc1c(-c2[nH]c3cc(F)ccc3c2C[C@@H]2C[C@H](O)CN2C(=O)[C@H](CC)NC(=O)[C@H](C)NC)[nH]c2cc(F)ccc12 [Birinapant] | 15.5 | –
Cc1ccc(C(=O)N(CCCN)[C@@H](c2nc3cc(Cl)ccc3c(=O)n2Cc2ccccc2)C(C)C)cc1 [Ispinesib] + CC[C@H](NC(=O)[C@H](C)NC)C(=O)N1C[C@@H](O)C[C@H]1Cc1c(-c2[nH]c3cc(F)ccc3c2C[C@@H]2C[C@H](O)CN2C(=O)[C@H](CC)NC(=O)[C@H](C)NC)[nH]c2cc(F)ccc12 [Birinapant] | -86.8 | –
CC[C@@]1(O)C(=O)OCc2c1cc1n(c2=O)Cc2cc3c(CN(C)C)c(O)ccc3nc2-1 [Topotecan hydrochloride] + CC[C@H](NC(=O)[C@H](C)NC)C(=O)N1C[C@@H](O)C[C@H]1Cc1c(-c2[nH]c3cc(F)ccc3c2C[C@@H]2C[C@H](O)CN2C(=O)[C@H](CC)NC(=O)[C@H](C)NC)[nH]c2cc(F)ccc12 [Birinapant] | -166 | -963
CCCCCN(CCC12CC3CC(CC(C3)C1)C2)C(=O)NCCCc1ccncc1 + CC[C@H](NC(=O)[C@H](C)NC)C(=O)N1C[C@@H](O)C[C@H]1Cc1c(-c2[nH]c3cc(F)ccc3c2C[C@@H]2C[C@H](O)CN2C(=O)[C@H](CC)NC(=O)[C@H](C)NC)[nH]c2cc(F)ccc12 [Birinapant] | 297 | –
Cc1c[nH]c(/C=C2\C(=O)Nc3ccccc32)c1CCC(=O)O + CC[C@H](NC(=O)[C@H](C)NC)C(=O)N1C[C@@H](O)C[C@H]1Cc1c(-c2[nH]c3cc(F)ccc3c2C[C@@H]2C[C@H](O)CN2C(=O)[C@H](CC)NC(=O)[C@H](C)NC)[nH]c2cc(F)ccc12 [Birinapant] | 54.2 | –
COc1cccc2c1C(=O)c1c(O)c3c(c(O)c1C2=O)C[C@@](O)(C(=O)CO)C[C@@H]3O[C@H]1C[C@H](N)[C@H](O)[C@H](C)O1 [Doxorubicin] + CC[C@H](NC(=O)[C@H](C)NC)C(=O)N1C[C@@H](O)C[C@H]1Cc1c(-c2[nH]c3cc(F)ccc3c2C[C@@H]2C[C@H](O)CN2C(=O)[C@H](CC)NC(=O)[C@H](C)NC)[nH]c2cc(F)ccc12 [Birinapant] | -136 | –
CCc1cc(-c2n[nH]c(C)c2-c2ccc3c(c2)OCCO3)c(O)cc1O + CC[C@H](NC(=O)[C@H](C)NC)C(=O)N1C[C@@H](O)C[C@H]1Cc1c(-c2[nH]c3cc(F)ccc3c2C[C@@H]2C[C@H](O)CN2C(=O)[C@H](CC)NC(=O)[C@H](C)NC)[nH]c2cc(F)ccc12 [Birinapant] | 405 | –
CCc1c2c(nc3ccc(O)cc13)-c1cc3c(c(=O)n1C2)COC(=O)[C@]3(O)CC + CC[C@H](NC(=O)[C@H](C)NC)C(=O)N1C[C@@H](O)C[C@H]1Cc1c(-c2[nH]c3cc(F)ccc3c2C[C@@H]2C[C@H](O)CN2C(=O)[C@H](CC)NC(=O)[C@H](C)NC)[nH]c2cc(F)ccc12 [Birinapant] | 0.514 | –
O=C(N[C@@H](c1ccccc1)[C@@H]1CCCCN1)c1cccc(C(F)(F)F)c1Cl + CC[C@H](NC(=O)[C@H](C)NC)C(=O)N1C[C@@H](O)C[C@H]1Cc1c(-c2[nH]c3cc(F)ccc3c2C[C@@H]2C[C@H](O)CN2C(=O)[C@H](CC)NC(=O)[C@H](C)NC)[nH]c2cc(F)ccc12 [Birinapant] | 61.9 | –
CC[C@@]1(O)C(=O)OCc2c1cc1n(c2=O)Cc2cc3cc(O)ccc3nc2-1 [10-hydroxycamptothecin] + CC[C@H](NC(=O)[C@H](C)NC)C(=O)N1C[C@@H](O)C[C@H]1Cc1c(-c2[nH]c3cc(F)ccc3c2C[C@@H]2C[C@H](O)CN2C(=O)[C@H](CC)NC(=O)[C@H](C)NC)[nH]c2cc(F)ccc12 [Birinapant] | -38.5 | –
